A word on the AC50: it is the concentration at which the activity in the assay is half-maximal.

Molecules are shown by their SMILES. Records with an inconclusive call do not appear. Calls of active or inactive are those of the source. How the source made its calls, unless noted: active means hit-call score of the fitted dose curve at least 0.9, where 1 is the maximum; inactive means score below 0.9.

Assay [1] addresses Myc proto-oncogene protein (Homo sapiens) (UniProt P01106). The assay is described as follows: ATG_Myc_CIS: Attagene CIS-FACTORIAL HepG2 Assay for human Myelocytomatosis (Myc) Proto-Oncogene Transcription Factor (AID 2282990). To be noted: HepG2, Attagene cis-reporter transcription factor activity; actives raise or lower the signal. In a few lines:
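HepG2, transient MRTU transfection (cis promoters, endogenous TFs); 24 h dosing; TriZol RNA → oligo(dT) RT → PCR → 6-FAM primer extension → HpaI cut → CE. Bidirectional fit vs DMSO.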

Assay [2] can be described thus: ATG_NF_kB_CIS: Attagene CIS-FACTORIAL HepG2 Assay for human Nuclear Factor Kappa B (NF-kB) (AID 2282991). Conditions: HepG2 Attagene cis-factorial NF-kB reporter mRNA; actives raise or lower the signal. The essentials:
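HepG2 cells transfected with cis-promoter-driven reporter units, so endogenous transcription factor activity is measured. Reporter mRNA quantified 24 h after dosing by RT-PCR and capillary electrophoresis, with bidirectional fitting against DMSO.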

Assay [3] can be described thus: ATG_NRF2_ARE_CIS: Attagene CIS-FACTORIAL HepG2 Assay for human Nuclear Factor Erythroid 2 Related Factor 2 (NFR2) response to Antioxidant Response Elements (ARE) (AID 2282992). To be noted: HepG2 Attagene ARE/NRF2 reporter, transcription factor activity; actives raise or lower the signal. In a few lines:
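Endogenous transcription factor activity read out as reporter transcript levels (RT-PCR plus capillary electrophoresis, fluorescence) in transiently transfected HepG2 cells. Measured at 24 h after dosing; gain or loss of signal fitted versus DMSO.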

A short description of assay [4]: ATG_Oct_MLP_CIS: Attagene CIS-FACTORIAL HepG2 Assay for human Octamer-Binding Transcription Factor (Oct) (AID 2282993). Conditions: HepG2 Attagene cis-factorial Oct reporter, mRNA; actives raise or lower the signal. The essentials: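 Readout is reporter transcript level from RT-PCR with fluorescent primer extension and capillary electrophoresis, fitted in both directions against DMSO. Transfected HepG2 reporter units report endogenous factor activity after 24 h dosing.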

The target in assay [5] is Cellular tumor antigen p53 (Homo sapiens) (UniProt P04637). The assay is described as follows: ATG_p53_CIS: Attagene CIS-FACTORIAL HepG2 Assay for human p53 Transcription Factor (AID 2282994). To be noted: HepG2 p53 cis-element reporter, Attagene mRNA; actives raise or lower the signal. The essentials: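 Endogenous p53 activity read in transiently transfected HepG2 from a cis-element-driven reporter transcript after 24 h exposure. RNA reverse-transcribed, PCR-amplified, fluorescently labelled and sized by capillary electrophoresis; gain or loss fitted against DMSO baseline.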
Chain of Cellular tumor antigen p53 (Homo sapiens) (P04637 whole entry, looked up): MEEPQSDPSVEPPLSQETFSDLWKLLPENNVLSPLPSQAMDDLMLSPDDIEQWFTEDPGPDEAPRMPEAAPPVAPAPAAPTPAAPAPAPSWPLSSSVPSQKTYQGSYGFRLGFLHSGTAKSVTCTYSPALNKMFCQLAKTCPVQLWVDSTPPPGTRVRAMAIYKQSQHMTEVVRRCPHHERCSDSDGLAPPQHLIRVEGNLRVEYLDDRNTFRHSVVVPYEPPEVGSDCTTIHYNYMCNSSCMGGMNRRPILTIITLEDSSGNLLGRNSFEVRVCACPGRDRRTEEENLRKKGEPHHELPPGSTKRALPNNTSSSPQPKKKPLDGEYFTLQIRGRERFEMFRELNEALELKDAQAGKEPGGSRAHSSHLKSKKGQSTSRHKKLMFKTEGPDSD

A short description of assay [6]: BSK_3C_TissueFactor: BioMAP Diversity Plus: 3C Assay for Tissue Factor Biomarker Activity (AID 2282997). To be noted: BioMAP 3C HUVEC, tissue factor biomarker readout; actives raise or lower the signal. The essentials:
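Readout: Tissue Factor ELISA. Cells: human primary umbilical vein endothelium. Time: 24 h after dosing. Analysis: bidirectional fit, DMSO baseline.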

The nature of assay [7]: BSK_3C_uPAR: BioMAP Diversity Plus: 3C Assay for Urokinase-type plasminogen activator receptor (uPAR) Biomarker Activity (AID 2282998). Conditions: BioMAP 3C HUVEC, uPAR biomarker ELISA; actives raise or lower the signal. The essentials:
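Cell-surface uPAR on HUVEC (3C system) read by ELISA at 24 h post-treatment, with DMSO as baseline and fitting in both directions. Parallel cultures stained with SRB to flag overt cytotoxicity.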
A general note: An ELISA detects its analyte on a solid surface through an enzyme-linked reagent.

Assay [8] can be described thus: BSK_3C_VCAM1: BioMAP Diversity Plus: 3C Assay for Vascular cell adhesion molecule 1 (VCAM1) Biomarker Activity (AID 2282999). Conditions: BioMAP 3C HUVEC, VCAM1 ELISA, cytokine-stimulated; actives raise or lower the signal. In a few lines: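 Activity fitted in both directions relative to DMSO, with ELISA measurement of the surface marker on primary HUVEC (3C) at 24 h post-treatment; parallel SRB staining (0.1% SRB, TCA-fixed, 560 nm) flagged overt cytotoxicity.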

Assay [9] in a line: BSK_4H_Eotaxin3: BioMAP Diversity Plus: 4H Assay for Eotaxin 3 Biomarker Activity (AID 2283000).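 On outcome: CCL26 protein level quantified by ELISA in parallel with SRB cytotoxicity check.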 Conditions: primary human endothelial cells (HUVEC); actives raise or lower the signal. The essentials:
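HUVEC, 24 h post-dose, ELISA for Eotaxin-3/CCL26. Gain or loss of signal fitted bidirectionally vs DMSO baseline.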

The target of assay [10] is human Peroxisome Proliferator-activated Receptor delta (PPARd), PPARD (gene 5467) (UniProt Q03181). Nature of the assay: ATG_PPARd_TRANS: Attagene TRANS-FACTORIAL HepG2 Assay for human Peroxisome Proliferator-activated Receptor delta (PPARd) (AID 2283002; active means hit-call score of the fitted dose curve at least 0.9, where 1 is the maximum). The essentials:
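Transient HepG2 transfection (multiple GAL4-UAS RTUs, chimeric receptor-Gal4); 24 h dosing; total RNA → oligo(dT) RT → PCR → 6-FAM primer extension → HpaI cut → CE. Positive direction vs DMSO.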

The nature of assay [11]: BSK_3C_Proliferation: Cell Proliferation Assessment in the BioMAP Diversity Plus: 3C Assay (AID 2283006).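 On AC50: potency may reflect either rise or fall in cell number versus DMSO.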 To be noted: primary human endothelial cells (HUVEC). In a few lines:
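HUVEC, sub-confluent; 48 h chemical exposure; 10% TCA fix, 0.1% SRB stain, A560 total protein. Gain or loss of signal fitted both directions vs DMSO control.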

In assay [12] the target is Peroxisome proliferator-activated receptor gamma (Homo sapiens) (UniProt P37231). The assay is described as follows: ATG_PPARg_TRANS: Attagene TRANS-FACTORIAL HepG2 Assay for human Peroxisome Proliferator-activated Receptor-gamma (PPARg) (AID 2283007; active means hit-call score of the fitted dose curve at least 0.9, where 1 is the maximum). In a few lines: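 HepG2 cells are transiently transfected with GAL4-UAS reporter units driven by chimeric NR-Gal4 fusions and dosed for 24 h. Reporter mRNA is quantified by RT-PCR, 6-FAM labelling, HpaI digestion and capillary electrophoresis. Induction is scored against DMSO.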
Chain of Peroxisome proliferator-activated receptor gamma (Homo sapiens) (P37231 whole entry, looked up, the tested form may be a part): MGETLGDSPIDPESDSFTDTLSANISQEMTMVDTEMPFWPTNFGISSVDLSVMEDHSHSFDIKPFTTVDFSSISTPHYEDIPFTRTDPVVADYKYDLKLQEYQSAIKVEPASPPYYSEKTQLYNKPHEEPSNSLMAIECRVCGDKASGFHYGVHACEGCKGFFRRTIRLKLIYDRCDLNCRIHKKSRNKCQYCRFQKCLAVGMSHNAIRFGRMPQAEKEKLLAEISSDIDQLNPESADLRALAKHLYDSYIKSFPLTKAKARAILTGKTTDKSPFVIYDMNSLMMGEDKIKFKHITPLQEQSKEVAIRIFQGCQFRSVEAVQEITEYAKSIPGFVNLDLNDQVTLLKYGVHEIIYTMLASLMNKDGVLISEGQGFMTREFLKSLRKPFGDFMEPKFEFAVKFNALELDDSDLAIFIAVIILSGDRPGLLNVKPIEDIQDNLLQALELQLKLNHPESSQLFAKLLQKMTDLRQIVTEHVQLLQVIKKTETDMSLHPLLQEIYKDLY

In assay [13] the target is Nuclear receptor subfamily 1 group I member 2 (Homo sapiens) (UniProt O75469). The assay is described as follows: ATG_PXR_TRANS: Attagene TRANS-FACTORIAL HepG2 Assay for human Pregnane X Receptor (PXR) (AID 2283008; active means hit-call score of the fitted dose curve at least 0.9, where 1 is the maximum). In a few lines: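 Transactivation by exogenous PXR–GAL4 fusion measured as reporter transcript induction after 24 h compound treatment of transfected human HepG2 cells. Read-out via RT-PCR and capillary electrophoresis of labelled fragments, fitted upward relative to DMSO.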
Chain of Nuclear receptor subfamily 1 group I member 2 (Homo sapiens) (O75469 whole entry, looked up, the tested form may be a part): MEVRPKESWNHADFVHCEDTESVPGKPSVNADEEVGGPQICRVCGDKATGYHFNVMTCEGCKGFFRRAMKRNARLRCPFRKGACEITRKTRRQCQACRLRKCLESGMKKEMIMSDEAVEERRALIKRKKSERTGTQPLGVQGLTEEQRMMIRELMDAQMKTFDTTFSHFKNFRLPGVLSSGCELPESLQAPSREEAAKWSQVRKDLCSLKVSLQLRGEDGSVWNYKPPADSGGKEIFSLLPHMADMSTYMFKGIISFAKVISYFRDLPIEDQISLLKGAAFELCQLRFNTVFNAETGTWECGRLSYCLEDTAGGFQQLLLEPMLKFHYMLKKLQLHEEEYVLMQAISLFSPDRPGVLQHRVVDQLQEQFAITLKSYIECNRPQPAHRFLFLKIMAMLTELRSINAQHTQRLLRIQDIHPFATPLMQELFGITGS

Assay [14] has as its target human Retinoic Acid Receptor gamma (RARg), RARG (gene 5916) (UniProt P13631). Nature of the assay: ATG_RARg_TRANS: Attagene TRANS-FACTORIAL HepG2 Assay for human Retinoic Acid Receptor gamma (RARg) (AID 2283009; active means hit-call score of the fitted dose curve at least 0.9, where 1 is the maximum). In a few lines: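 Readout: reporter transcript levels via RT-PCR, 6-FAM primer-extension labelling, HpaI digestion and capillary electrophoresis. Cells: HepG2 carrying transfected RARg-GAL4 chimera plus UAS reporter set. Dosing 24 h; DMSO negative control.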

Assay [15] addresses human Peroxisome Proliferator-activated Receptor alpha (PPARa), PPARA (gene 5465) (UniProt Q07869). The assay is described as follows: ATG_PPARa_TRANS: Attagene TRANS-FACTORIAL HepG2 Assay for human Peroxisome Proliferator-activated Receptor alpha (PPARa) (AID 2283001; active means hit-call score of the fitted dose curve at least 0.9, where 1 is the maximum). In a few lines:
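Transfected HepG2 cells treated with test chemical for 24 h. RNA isolated, reverse-transcribed with oligo(dT), PCR-amplified, FAM-labelled and HpaI-digested. Fragments sized by capillary electrophoresis; gain-of-signal fit relative to DMSO.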

Assay [16] deals with Retinoic acid receptor alpha (Homo sapiens) (UniProt P10276). The assay is described as follows: ATG_RARa_TRANS: Attagene TRANS-FACTORIAL HepG2 Assay for human Retinoic Acid Receptor alpha (RARa) (AID 2283005; active means hit-call score of the fitted dose curve at least 0.9, where 1 is the maximum). The essentials: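 Reporter transcripts, measured by RT-PCR with fluorescent labeling and capillary electrophoresis after 24 h dosing, reflect activity of an exogenous human RARa–GAL4 fusion in transiently transfected HepG2. Fitted for increase relative to DMSO.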
Chain of Retinoic acid receptor alpha (Homo sapiens) (P10276 whole entry, looked up, the tested form may be a part): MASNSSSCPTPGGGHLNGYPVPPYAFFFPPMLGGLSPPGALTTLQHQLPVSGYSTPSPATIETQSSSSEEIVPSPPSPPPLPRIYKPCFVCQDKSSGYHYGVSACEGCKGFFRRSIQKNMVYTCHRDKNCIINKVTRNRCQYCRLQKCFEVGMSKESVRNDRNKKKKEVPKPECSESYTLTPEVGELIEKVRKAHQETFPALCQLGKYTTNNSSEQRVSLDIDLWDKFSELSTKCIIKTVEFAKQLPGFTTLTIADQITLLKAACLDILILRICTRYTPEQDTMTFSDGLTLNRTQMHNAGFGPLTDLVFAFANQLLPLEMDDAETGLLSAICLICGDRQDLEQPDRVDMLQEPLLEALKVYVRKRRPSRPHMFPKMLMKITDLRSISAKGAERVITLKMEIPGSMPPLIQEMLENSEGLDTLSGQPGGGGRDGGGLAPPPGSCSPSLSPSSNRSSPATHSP

Assay [17] concerns the target human RAR-related Orphan Receptor gamma (RORg), RORC (gene 6097) (UniProt P51449). The assay is described as follows: ATG_RORg_TRANS: Attagene TRANS-FACTORIAL HepG2 Assay for human RAR-related Orphan Receptor gamma (RORg) (AID 2283011; active means hit-call score of the fitted dose curve at least 0.9, where 1 is the maximum). In a few lines: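 Readout: reporter transcript induction (RT-PCR, fluorescent primer extension, capillary electrophoresis) after 24 h compound exposure of transiently transfected HepG2 cells carrying a RORg-Gal4 chimera and GAL4-UAS reporters; DMSO served as baseline, with increasing signal fitted.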

Assay [18] deals with human Retinoic Acid Receptor beta (RARb), RARB (gene 5915) (UniProt P10826). Nature of the assay: ATG_RARb_TRANS: Attagene TRANS-FACTORIAL HepG2 Assay for human Retinoic Acid Receptor beta (AID 2283004; active means hit-call score of the fitted dose curve at least 0.9, where 1 is the maximum). In a few lines: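 HepG2 cells transiently transfected with multiplexed GAL4-UAS reporter units expressing chimeric NR–Gal4 fusions; 24 h compound exposure. Reporter mRNA quantified by RT-PCR, 6-FAM labelling, HpaI digestion and capillary electrophoresis; gain-of-signal fitted against DMSO baseline.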
Chain of human Retinoic Acid Receptor beta (RARb), RARB (gene 5915) (P10826 whole entry, looked up, the tested form may be a part): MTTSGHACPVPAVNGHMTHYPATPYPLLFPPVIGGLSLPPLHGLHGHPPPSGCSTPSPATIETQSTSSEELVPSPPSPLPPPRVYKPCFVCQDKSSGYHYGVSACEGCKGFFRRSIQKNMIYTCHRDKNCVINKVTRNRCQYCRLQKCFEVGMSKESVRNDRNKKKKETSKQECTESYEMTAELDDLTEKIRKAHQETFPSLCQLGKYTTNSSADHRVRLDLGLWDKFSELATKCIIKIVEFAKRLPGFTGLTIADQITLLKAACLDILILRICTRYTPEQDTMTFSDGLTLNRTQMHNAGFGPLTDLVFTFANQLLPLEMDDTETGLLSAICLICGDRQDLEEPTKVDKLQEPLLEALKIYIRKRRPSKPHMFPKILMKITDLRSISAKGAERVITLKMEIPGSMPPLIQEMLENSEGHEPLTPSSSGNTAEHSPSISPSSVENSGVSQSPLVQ

The target of assay [19] is human RAR-related Orphan Receptor beta (RORb), RORB (gene 6096) (UniProt Q92753). The assay is described as follows: ATG_RORb_TRANS: Attagene TRANS-FACTORIAL HepG2 Assay for human RAR-related Orphan Receptor beta (RORb) (AID 2283010; active means hit-call score of the fitted dose curve at least 0.9, where 1 is the maximum). In a few lines: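 HepG2, transient MRTU transfection (GAL4-UAS reporters, exogenous NR-Gal4 chimeras); 24 h compound exposure; total RNA → RT-PCR → 6-FAM primer extension → HpaI digest → CE fluorescence. Positive direction vs DMSO baseline.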

Read-out in assay [20]: Intercellular Adhesion Molecule 1 (ICAM1), ICAM1 (gene 3383)
Nature of the assay: BSK_3C_ICAM1: BioMAP Diversity Plus: 3C Assay for Intercellular Adhesion Molecule 1 (ICAM1) Biomarker Activity (AID 2283003). Conditions: primary human endothelial cells (HUVEC); actives raise or lower the signal. The essentials: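 ELISA read-out of ICAM-1; HUVEC (primary human), 3C system, 24 h post-dosing; bidirectional fit vs DMSO baseline.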

Chain of human Peroxisome Proliferator-activated Receptor alpha (PPARa), PPARA (gene 5465) (Q07869 whole entry, looked up, the tested form may be a part): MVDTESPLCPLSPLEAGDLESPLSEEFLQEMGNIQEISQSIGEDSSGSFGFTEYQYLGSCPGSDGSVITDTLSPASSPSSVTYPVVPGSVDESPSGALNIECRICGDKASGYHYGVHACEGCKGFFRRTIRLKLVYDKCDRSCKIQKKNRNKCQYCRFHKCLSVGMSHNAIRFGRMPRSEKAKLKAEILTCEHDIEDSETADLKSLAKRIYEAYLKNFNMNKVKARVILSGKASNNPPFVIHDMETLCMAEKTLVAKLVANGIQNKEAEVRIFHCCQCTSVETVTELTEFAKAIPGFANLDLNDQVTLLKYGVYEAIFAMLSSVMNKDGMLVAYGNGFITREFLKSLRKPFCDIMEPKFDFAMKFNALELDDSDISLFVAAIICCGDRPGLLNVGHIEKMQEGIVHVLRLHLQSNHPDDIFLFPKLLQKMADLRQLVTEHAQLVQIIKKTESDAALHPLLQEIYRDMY
Chain of human Retinoic Acid Receptor gamma (RARg), RARG (gene 5916) (P13631 whole entry, looked up, the tested form may be a part): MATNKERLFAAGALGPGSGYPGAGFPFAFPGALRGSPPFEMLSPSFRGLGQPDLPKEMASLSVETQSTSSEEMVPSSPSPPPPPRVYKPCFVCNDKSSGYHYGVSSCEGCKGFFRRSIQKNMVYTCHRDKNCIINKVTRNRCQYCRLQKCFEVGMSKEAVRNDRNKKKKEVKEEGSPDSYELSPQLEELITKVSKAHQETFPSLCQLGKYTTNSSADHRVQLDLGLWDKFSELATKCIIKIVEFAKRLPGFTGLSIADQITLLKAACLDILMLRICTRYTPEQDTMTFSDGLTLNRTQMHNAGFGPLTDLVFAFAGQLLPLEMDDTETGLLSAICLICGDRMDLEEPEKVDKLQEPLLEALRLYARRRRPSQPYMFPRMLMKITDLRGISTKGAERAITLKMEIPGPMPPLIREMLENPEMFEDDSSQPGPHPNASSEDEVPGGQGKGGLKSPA
Chain of Myc proto-oncogene protein (Homo sapiens) (P01106 whole entry, looked up): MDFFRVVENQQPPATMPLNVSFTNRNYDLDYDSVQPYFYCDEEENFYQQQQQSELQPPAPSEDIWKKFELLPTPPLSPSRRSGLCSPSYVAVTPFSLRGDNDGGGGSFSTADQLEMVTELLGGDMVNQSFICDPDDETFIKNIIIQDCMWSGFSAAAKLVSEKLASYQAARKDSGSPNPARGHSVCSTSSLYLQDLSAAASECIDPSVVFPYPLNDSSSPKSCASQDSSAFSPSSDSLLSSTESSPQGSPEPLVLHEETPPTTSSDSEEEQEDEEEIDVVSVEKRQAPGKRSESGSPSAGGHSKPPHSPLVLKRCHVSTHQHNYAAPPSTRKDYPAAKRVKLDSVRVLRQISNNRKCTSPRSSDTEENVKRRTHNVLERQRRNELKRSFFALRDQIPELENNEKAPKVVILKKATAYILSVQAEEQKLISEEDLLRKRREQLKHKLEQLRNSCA
Chain of human Peroxisome Proliferator-activated Receptor delta (PPARd), PPARD (gene 5467) (Q03181 whole entry, looked up, the tested form may be a part): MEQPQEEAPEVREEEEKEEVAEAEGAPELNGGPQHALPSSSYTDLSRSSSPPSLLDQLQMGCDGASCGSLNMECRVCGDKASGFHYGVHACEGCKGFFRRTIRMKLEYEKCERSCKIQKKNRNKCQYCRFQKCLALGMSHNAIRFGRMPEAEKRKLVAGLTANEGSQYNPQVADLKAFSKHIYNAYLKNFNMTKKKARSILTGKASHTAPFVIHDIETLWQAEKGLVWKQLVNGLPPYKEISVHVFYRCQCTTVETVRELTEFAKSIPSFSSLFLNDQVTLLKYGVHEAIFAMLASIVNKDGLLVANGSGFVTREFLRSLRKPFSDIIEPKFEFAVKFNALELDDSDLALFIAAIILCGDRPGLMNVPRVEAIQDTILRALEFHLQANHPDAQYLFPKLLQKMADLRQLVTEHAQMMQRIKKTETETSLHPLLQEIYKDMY
Chain of human RAR-related Orphan Receptor gamma (RORg), RORC (gene 6097) (P51449 whole entry, looked up, the tested form may be a part): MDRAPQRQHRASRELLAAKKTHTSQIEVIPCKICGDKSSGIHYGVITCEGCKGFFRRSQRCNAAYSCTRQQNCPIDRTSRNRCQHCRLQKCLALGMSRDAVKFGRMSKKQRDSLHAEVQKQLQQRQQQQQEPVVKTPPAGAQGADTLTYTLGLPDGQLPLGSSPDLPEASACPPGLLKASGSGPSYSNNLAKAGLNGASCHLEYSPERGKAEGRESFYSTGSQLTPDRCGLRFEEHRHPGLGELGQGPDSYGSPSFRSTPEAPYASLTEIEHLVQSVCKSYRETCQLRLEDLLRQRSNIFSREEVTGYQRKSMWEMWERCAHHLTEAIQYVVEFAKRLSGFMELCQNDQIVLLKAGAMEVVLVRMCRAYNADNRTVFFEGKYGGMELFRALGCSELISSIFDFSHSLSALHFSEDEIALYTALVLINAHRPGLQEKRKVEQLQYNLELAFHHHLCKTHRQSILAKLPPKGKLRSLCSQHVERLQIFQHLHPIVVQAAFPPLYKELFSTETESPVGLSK

Regarding `O=C1OC[C@H](Cc2cccc(O)c2)[C@H]1Cc1cccc(O)c1`, the call in [1], in assay [2], in assay [3], in assay [4], in [5] and in assay [6] was inactive. Besides, the outcome in [7], in assay [8], in assay [9], in [10], in assay [11] and in assay [12] was inactive. The result in assay [14] was inactive. Moreover, the AC50 in assay [13] was 7.35 µM (active).

For the compound `O=C1OC2(c3ccccc31)c1ccc(O)c(Br)c1Oc1c2ccc(O)c1Br`, the outcome in assay [1], in assay [2], in assay [3], in assay [4], in [5] and in assay [15] was inactive. The compound was called inactive in assay [10], in assay [16], in [12], in assay [14] and in [17]. For the same compound, the AC50 in assay [6] was 31.9 µM (active); in assay [7] it was 20 µM (active); in assay [8], 20 µM (active); in [9], 28.9 µM (active); in assay [11] it was 9.61 µM (active).

For `CCCCCCCCCCCCS(=O)(=O)Cl`, the result in assay [1], in [2], in assay [3], in assay [4], in [5] and in assay [15] was inactive. The outcome in assay [10], in [16] and in [14] was inactive. The AC50 in assay [12] is 25 µM (active).

Consider `C/C=C(\C)C(=O)OCCc1ccccc1`, for which the call in assay [1], in assay [2], in assay [3], in assay [4], in assay [5] and in assay [15] was inactive. In addition, the result in assay [10], in assay [16], in assay [12] and in assay [17] was inactive. Also, the concentration at half-maximal activity (AC50) in [13] is 25.1 µM (active).

For the compound `CN(C)C(=O)Nc1ccc(Oc2ccc(Cl)cc2)cc1`, the compound was classed as inactive in [1], in [2], in assay [4], in [5], in assay [6] and in [8]. Further, the outcome in assay [9], in assay [15] and in assay [11] was inactive. Further, the AC50 in [3] is 61.4 µM (active); in [7], 2.32 µM (active); in assay [12] it was 17.4 µM (active); in assay [13], 26.6 µM (active).

With `CCN(CC)C(=O)N(CC)CC`, the result in assay [1], in assay [2], in [3], in assay [4], in assay [5] and in assay [6] was inactive. Besides, the result in assay [7], in assay [8], in assay [9], in assay [10], in assay [18] and in assay [16] was inactive. In addition, the result in assay [11], in [13], in assay [14] and in assay [17] was inactive.

As for `CC1(C)C2=CCCC(C)(C)[C@]23CC[C@H]1C3`, the outcome in assay [1], in assay [2], in [4], in assay [5], in assay [6] and in assay [8] was inactive. Moreover, the compound was called inactive in assay [10], in assay [18], in assay [12], in [14] and in assay [19]. The concentration at half-maximal activity (AC50) is 100 µM (active) in assay [3]; 36.4 µM (active) in assay [7]; 27.3 µM (active) in [9]; 31.7 µM (active) in assay [11]; 1.31 µM (active) in assay [13].

In the case of `Clc1cc(Cl)c(-c2c(Cl)c(Cl)cc(Cl)c2Cl)cc1Cl`, the result in assay [1], in [2], in assay [4], in assay [5], in [10] and in [20] was inactive. Moreover, the outcome in [12] was inactive. Also, the AC50 in assay [3] is 26.7 µM (active); in assay [6], 10 µM (active); in [7], 17.1 µM (active); in assay [8], 12.9 µM (active); in [9], 12.5 µM (active); in assay [11] it was 16.7 µM (active).

Values taken from PubChem BioAssay (EPA / NIEHS).
